Measured values published in PubChem BioAssay (NCI).
This is part of a sample that, as a whole, favours compounds with a hit. Of some 83,000 tested, about 20% had one in any assay.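 Single-dose data. Exposure time 48 hours. Values below 10 considered active.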 Values without a mark were called inactive. Active and inactive are the calls of the source.

Columns and labels:
Assay in all cases: NCI-60 one-dose screen, 48 h (100 = growth as untreated, 0 = no growth, -100 = all killed)
Details in all cases: 10 µM unless noted
[1] = test system: NCI-H23 lung
[2] = test system: NCI-H226 lung
[3] = test system: HOP-62 NSCLC
[4] = test system: NCI-H460 lung
[5] = test system: HOP-92 NSCLC
[6] = test system: NCI-H522 lung
[7] = test system: A549/ATCC NSCLC
[8] = test system: 786-0 renal
[9] = test system: COLO 205 colon
[10] = test system: NCI-H322M lung

SMILES	growth [1]	growth [2]	growth [3]	growth [4]	growth [5]	growth [6]	growth [7]	growth [8]	growth [9]	growth [10]
C=CCN1C(=O)c2cccc3c(-c4ccc5c(c4)ncn5C4CCCCC4)ccc(c23)C1=O	50.5%	44.8%	67.1%	58.2%	32.4%	52%	58.3%	58.8%	47%	
CCN1CCN(c2nc(C)cc(N(CCCNc3ccnc4cc(Cl)ccc34)Cc3ccc4c(c3)OCO4)n2)CC1	46%	61%	-42.1% (active)	-6.13% (active)	-33.9% (active)	-43.1% (active)	5.33% (active)	-85.8% (active)	-78.6% (active)	
CCCC(=O)OCC1OC(n2cnc3c(=S)nc(N)[nH]c32)C(OC(=O)CCC)C1OC(=O)CCC (stereo not drawn)	28.9%	33.3%	23.1%	34.8%	11%	-5.66% (active)	92.4%	21.5%	79.2%	
O=C1C=CC2(NN=C(c3ccccc3)N2c2cccc(Cl)c2)C(Cl)=C1 (stereo not drawn)	85.9%	86.5%	63.8%	91.8%	84.5%	36.6%	80.1%	98%	103%	
CCOc1ccc(N=C(C)Nc2ccc(OCC)cc2)cc1	102%	110%	109%	102%	81.9%	128%	95.3%	104%	102%	
CNC(=O)c1cc(Oc2ccc3nc(NC(=O)Nc4ccc(Cl)c(C(F)(F)F)c4)sc3c2)ccn1	16.5%	20.6%	-31.3% (active)	3.45% (active)	-27.6% (active)	17.1%	-25.1% (active)	-64.4% (active)	23.8%	
CCN1CCN(Cc2ccc(Cc3ncc(F)c(-c4cc(F)c5nc(C)n(C(C)C)c5c4)n3)nc2)CC1	44.3%	34.3%	44.4%	-56.1% (active)	50%	69%	28.5%	46.4%	16%	
COc1ccc(S(=O)(=O)N(C(C)=O)c2ccccc2/C=C/c2cc[n+]([O-])cc2)cc1	32.7%	80.6%	10.5%	3.49% (active)	56.6%	-26.4% (active)	17.5%	26.7%	-36.6% (active)	
COc1c(C(NC(=O)c2ccccc2)c2sccc2C)cc(Cl)c2cccnc12 (stereo not drawn)	100%	89.1%	88.2%	106%	104%	72.4%	75.7%	98.9%	121%	
CC(C)(C)c1ccc(Cn2cc(CSc3nc4ccccc4s3)nn2)cc1	90.4%	83%	87.6%	103%	80.6%	84.4%	83.5%	96.2%	102%	
CC1(COc2ccc3c(c2)ncn3-c2ccc3cccc(N4CCC(N)CC4)c3n2)COC1	20.6%	19.9%	2.15% (active)	-33% (active)	63.3%	-36.9% (active)	-35.2% (active)	-33.2% (active)	-66.5% (active)	
CCCCCCCC(=O)SCC/C=C/[C@@H]1CC(=O)NCc2cccc(n2)C2=N[C@@](C)(CS2)C(=O)N[C@@H](C(C)C)C(=O)O1	2.23% (active)	-9.02% (active)	-22.2% (active)	5.88% (active)	-5.42% (active)	-12.7% (active)	0.749% (active)	10.8%	-61.8% (active)	
CC(C)[C@@H]1CC[C@@H]2[C@@H]1[C@H](OC(=O)/C=C/c1ccccc1)[C@]1(C(C)C)C[C@@H](OC(=O)CO)[C@@]2(C)O1	83.1%	63.2%	87.4%	89.3%	68.6%	65.9%	71.4%	78.1%	84.6%	
CCCCCCC1(/C=N/NC(N)=O)NC(=O)NC1=O (stereo not drawn)	94%	91.4%	78.3%	111%	110%	58%	70.5%	98.2%	91.9%	
O=CC(OC(=O)c1ccccc1)C(OC(=O)c1ccccc1)C(COC(c1ccccc1)(c1ccccc1)c1ccccc1)OC(=O)c1ccccc1 (stereo not drawn)	51.3%	76.4%	99.8%	89.2%	-54.6% (active)	40.4%	97.5%		57.2%	97.1%
O=C1C=CC2(NN=C(c3ccccc3)N2c2ccc(Cl)cc2)c2cccc(O)c21 (stereo not drawn)	13.6%	60.5%	26.5%	64.3%	125%	51.1%	22.3%	93.4%	94.5%	
CC(C)OP(=O)(CCC(=O)c1c[nH]c2ccccc12)OC(C)C	96.8%	94%	88.1%	114%	95.5%	86.9%	68.7%	109%	103%	
O=C(c1c(F)ccc(NS(=O)(=O)N2CC[C@@H](F)C2)c1F)c1c[nH]c2ncc(-c3cnc(C4CC4)nc3)cc12	58.6%	62.3%	37.7%	37.3%	35.7%	32.5%	33.8%	39.8%	0.255% (active)	
Oc1ccc(/C=N/Nc2nnc(N/N=C/c3ccc(O)cc3O)c3ccccc23)c(O)c1	-58.7% (active)	-39.5% (active)	-31.6% (active)	-34.1% (active)	-35.8% (active)	-45.4% (active)	-58% (active)	-3.79% (active)	-23.8% (active)	
COCC(=O)NC/C=C/c1ccc2ncnc(Nc3ccc(Oc4ccc(C)nc4)c(C)c3)c2c1	39.3%	53.5%	58.8%	50.7%	23.8%	14.8%	46%	55%	9.48% (active)	
COc1ccc2c(CCCc3ccc(Cl)cc3Cl)c3[n+](cc2c1OC)CCc1cc2c(cc1-3)OCO2	-12.2% (active)	14.6%	13.8%	4.66% (active)	0.488% (active)	-12.4% (active)	11.9%	16.5%	-59.6% (active)	
N#CC[C@H](C1CCCC1)n1cc(-c2ncnc3[nH]ccc23)cn1	71.5%		45.1%	54.7%	41.5%	37.9%	43.8%	54.7%	37%	76.2%
O=C(Cc1ccc(-c2ccc(OCCN3CCOCC3)cc2)cn1)NCc1ccccc1	29%		-3.09% (active)	2.01% (active)	27.6%	-5.77% (active)	4.91% (active)	24.2%	-65.3% (active)	33.1%
O=C(NCCO)Nc1ccc(-c2nc(N3CCOCC3)c3cccn3n2)cc1	18.2%		-0.0166% (active)	8.21% (active)	-21.4% (active)	10.1%	2.7% (active)	-5.56% (active)	-7.82% (active)	18%
CC(C)(C)c1cnc(CSc2cnc(NC(=O)C3CCNCC3)s2)o1	-22.2% (active)		-16.2% (active)	2.67% (active)	-8.65% (active)	-24.8% (active)	1.61% (active)	12%	-45.3% (active)	5.62% (active)
C=CCn1c(=O)c2cnc(Nc3ccc(N4CCN(C)CC4)cc3)nc2n1-c1cccc(C(C)(C)O)n1	2.22% (active)		2.56% (active)	12%	49.2%	-45.8% (active)	15.9%	14%		14.1%
